CYP2C19 act: increases human CYP2C19 enzyme activity; P33261; recombinant CYP2C19, luciferin-H EGE luminescence; active compounds read high; 0 = fully inhibited enzyme, 1 = untreated enzyme; 96,000 tested, under 10 active; activation factor at 5 µM;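 active means activation factor of at least 2 at 5 µM in the primary screen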
Target sequence (P33261 whole entry, looked up): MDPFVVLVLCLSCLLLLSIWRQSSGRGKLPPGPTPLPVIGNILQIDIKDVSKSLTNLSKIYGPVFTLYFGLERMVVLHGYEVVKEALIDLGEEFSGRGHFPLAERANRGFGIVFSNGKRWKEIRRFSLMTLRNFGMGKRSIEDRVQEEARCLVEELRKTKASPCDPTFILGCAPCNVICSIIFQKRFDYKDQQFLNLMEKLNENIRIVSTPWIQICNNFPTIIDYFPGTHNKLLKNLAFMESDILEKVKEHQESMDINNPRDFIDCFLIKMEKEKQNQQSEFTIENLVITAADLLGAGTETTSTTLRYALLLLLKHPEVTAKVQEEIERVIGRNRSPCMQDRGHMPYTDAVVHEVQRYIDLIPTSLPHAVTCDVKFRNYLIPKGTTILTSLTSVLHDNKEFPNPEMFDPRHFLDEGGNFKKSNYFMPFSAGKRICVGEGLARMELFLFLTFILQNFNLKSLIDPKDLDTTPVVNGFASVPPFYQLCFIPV
EphB4 antag: blocks human EphB4 binding to ephrin-B2; EphB4 LBD / TNYL-RAW-Alexa532 peptide, fluorescence polarization; inhibition, % at 7 µM; 97,000 compounds, 0.15% hits;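 active means inhibition above the screen-wide mean inhibition plus 3 SD, cut at about 15% in these data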
CYP2C19 inh: human CYP2C19 inhibition; P33261; CYP2C19 Supersomes, luciferin-H EGE luminescence, 30 min; inhibition, % at 5 µM; 96,000 compounds, 21% hits;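 active means CYP2C19 inhibition above a set limit at 5 µM in the primary screen, cut at about 50% in these data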
CYP2C9 activ: CYP2C9 (human) activation; P11712; recombinant CYP2C9, luciferin-H conversion, luminescence; active compounds read high; factor 1 = untreated enzyme, 0 = blocked; activation factor at 5 µM; 96,000 compounds, 1.4% hits;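 active means activation factor of 2 or more for CYP2C9 at a 5 µM dose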
CYP2C9 inh: blocks human cytochrome P450 2C9 | AID 777 | 96,000 compounds, 20% hits | CYP2C9 Supersomes, luciferin-H conversion, luminescence | inhibition, % at 5 µM | P11712;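 active means blocking of liver enzyme CYP2C9 beyond about 50% at 5 µM, limit read from the data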
Numbers stand for hits. Shown are actives, neighbours in structure and some others; about 27% of the full set was active somewhere.

What do the screens show for `CCN(CCCNC(=O)CCc1nc(-c2ccc(OC)cc2)no1)c1cccc(C)c1`?
CYP2C19 act: inactive; EphB4 antag: inactive; CYP2C19 inh: 93.3; CYP2C9 activ: inactive; CYP2C9 inh: 87.2

Results for O=[N+]([O-])c1ccc(-n2nncc2-c2ccc(Cl)cc2)cc1 ?
CYP2C19 act: inactive; EphB4 antag: inactive; CYP2C19 inh: 90; CYP2C9 activ: inactive; CYP2C9 inh: 54

How did CCc1ccccc1OCC(=O)NC1CCCC1 do in these assays?
CYP2C19 act: inactive; EphB4 antag: inactive; CYP2C19 inh: 93; CYP2C9 activ: inactive; CYP2C9 inh: inactive

How did CC(Oc1ccc(Cl)cc1Cl)C(=O)Nc1ccncc1 (stereo not given) do in these assays?
CYP2C19 act: inactive; EphB4 antag: inactive; CYP2C19 inh: 100.4; CYP2C9 activ: inactive; CYP2C9 inh: 98.0

Results for CNC(=O)c1sccc1SCc1c(Cl)cccc1Cl ?
CYP2C19 act: inactive; EphB4 antag: inactive; CYP2C19 inh: inactive; CYP2C9 activ: inactive; CYP2C9 inh: inactive

Results for CCn1c(COc2ccccc2C)nnc1SCC(=O)CC(=O)Nc1ccccc1OC ?
CYP2C19 act: inactive; EphB4 antag: inactive; CYP2C19 inh: inactive; CYP2C9 activ: 2.5; CYP2C9 inh: inactive

What do the screens show for `COc1ccccc1NC(=O)c1ccc(Cl)c(S(=O)(=O)N2CCOCC2)c1`?
CYP2C19 act: inactive; EphB4 antag: inactive; CYP2C19 inh: inactive; CYP2C9 activ: inactive; CYP2C9 inh: 51

What do the screens show for `C=CCOC(=O)C1C(=O)CC(C)(O)C(C(=O)OCC=C)C1c1ccc(OC)cc1` (stereo not given)?
CYP2C19 act: inactive; EphB4 antag: inactive; CYP2C19 inh: 52; CYP2C9 activ: inactive; CYP2C9 inh: inactive

What do the screens show for `CCN(CC)C(=O)CN(c1cccc(C(F)(F)F)c1)S(C)(=O)=O`?
CYP2C19 act: inactive; EphB4 antag: inactive; CYP2C19 inh: inactive; CYP2C9 activ: inactive; CYP2C9 inh: inactive

Results for CCOC(=O)C1C(=O)CC(C)(O)C(C(=O)OCC)C1c1ccc(OCC)cc1 (stereo not given) ?
CYP2C19 act: inactive; EphB4 antag: inactive; CYP2C19 inh: inactive; CYP2C9 activ: inactive; CYP2C9 inh: inactive

How did CCCn1c(=O)c2ccccc2n2c(SCC(=O)Nc3cc(C)on3)nnc12 do in these assays?
CYP2C19 act: inactive; CYP2C19 inh: inactive; CYP2C9 activ: inactive; CYP2C9 inh: inactive

How did O=C1OCC2=C1C(c1ccc(F)cc1)Sc1ccccc1N2 (stereo not given) do in these assays?
CYP2C19 act: inactive; EphB4 antag: inactive; CYP2C19 inh: 77; CYP2C9 activ: inactive; CYP2C9 inh: 75

What do the screens show for `O=c1[nH]c2ccccc2n1CCCOc1ccccc1`?
CYP2C19 act: inactive; EphB4 antag: inactive; CYP2C19 inh: 82; CYP2C9 activ: inactive; CYP2C9 inh: inactive

Results for CCCN1C=CC(=C2C(=O)c3ccccc3C2=O)C=C1 ?
CYP2C19 act: inactive; CYP2C19 inh: 76; CYP2C9 activ: inactive; CYP2C9 inh: 58

What do the screens show for `O=C(NCCOCCOCCNC(=O)c1cccnc1)c1cccnc1`?
CYP2C19 act: inactive; EphB4 antag: inactive; CYP2C19 inh: inactive; CYP2C9 activ: inactive; CYP2C9 inh: inactive

Results for Cc1nn(Cc2ccc(Cl)cc2Cl)c(C)c1NC(=O)NC12CC3CC(CC(C3)C1)C2 ?
CYP2C19 act: inactive; EphB4 antag: inactive; CYP2C19 inh: inactive; CYP2C9 activ: inactive; CYP2C9 inh: inactive

Results for COc1ccc(/C=C2\CCc3ccccc3C2=O)cc1OC ?
CYP2C19 act: inactive; EphB4 antag: inactive; CYP2C19 inh: inactive; CYP2C9 activ: inactive; CYP2C9 inh: 53

Results for O=C(O)c1ccc(-c2ccc(O)c(F)c2)cc1 ?
CYP2C19 act: inactive; EphB4 antag: inactive; CYP2C19 inh: inactive; CYP2C9 activ: inactive; CYP2C9 inh: inactive

What do the screens show for `COC(=O)C1=C(C)Nc2c(c(=O)n(C)c(=O)n2C)C1c1cccs1` (stereo not given)?
CYP2C19 act: inactive; EphB4 antag: inactive; CYP2C19 inh: 83.4; CYP2C9 activ: inactive; CYP2C9 inh: 72.7

Results for OC1CCCN(c2c3c(nc4cc(-c5cccc(Cl)c5)nn24)CCC3)C1 (stereo not given) ?
EphB4 antag: inactive

Results for CN1CCc2c(sc3c2C(=O)NC(c2ccco2)N3)C1 (stereo not given) ?
CYP2C19 act: inactive; EphB4 antag: inactive; CYP2C19 inh: inactive; CYP2C9 activ: inactive; CYP2C9 inh: inactive
